Screening data from PubChem BioAssay.
G9a inh = qHTS Assay for Inhibitors of Histone Lysine Methyltransferase G9a | 8.8% of 350,000 active | G9a H3K9 monomethylation, AlphaScreen, 2 h | Histone-lysine N-methyltransferase EHMT2 (Homo sapiens), Q96KQ7 | AID 504332, 2011 | Potency, µM (series often up to 102 µM), inactives show at the top dose activity, negative = inhibition, hits mostly inhibitors; also: potency is read from the fitted curve at half-maximal effect; % is scaled to controls: 0 for no effect and ±100 for the full control effect; nearly all actives have a fitted effect of over 75% in size
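Methyltransferase reactions run at room temperature for 2 h (20 nM enzyme, 500 nM biotin-H3K9 peptide, 20 uM SAM) after a 15 min compound preincubation; product detected by AlphaScreen beads and anti-H3K9me1 antibody.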
HP1b binding inh = HTS for Inhibitors of HP1-beta Chromodomain Interactions with Methylated Histone Tails. Chromobox protein homolog 1 (Homo sapiens), P83916. AlphaScreen HP1-beta / biotin-H3K9me3 peptide binding. Potency, µM (highest dose often 114 µM), for inactives: top-dose activity change, negative = inhibition, actives largely listed as inhibitors. 0.56% of 390,000 active; also: potency is read from the fitted curve at half-maximal effect; nearly all actives have a fitted effect of over 70% in size
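AlphaScreen: HP1-beta (50 nM) preformed 30 min with biotin-H3(1-18)K9me3 peptide (50 nM) in PBS pH 7.4, 0.01% Tween-20. Compound added for 30 min at RT, then streptavidin donor/nickel chelate acceptor beads (10 ug/mL) for 30 min.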
CtBP-E1A inh = qHTS Assay for Inhibitors of the CtBP/E1A Interaction; AlphaScreen GST-E1A/His-CtBP binding, 1536-well; hits give low values; 0.49% of 340,000 active; activity change, % (test concentration not listed); in the data active = activity change below about -65%; inconclusive = mostly about -30% to -63%; also: % is scaled to controls: 0 for no effect and ±100 for the full control effect
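Homogeneous bead-based format: GST-tagged E1A captured on glutathione donor beads, His-tagged CtBP on nickel acceptor beads; compounds precede bead addition by 2 h at 37 °C.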
BAZ2B inh = qHTS Assay for Inhibitors of BAZ2B; Bromodomain adjacent to zinc finger domain protein 2B (Homo sapiens), Q9UIF8; AlphaScreen BAZ2B-H3K14Ac peptide displacement; Potency, µM (highest dose often 114 µM), without a hit: top-dose activity change, negative = inhibition, hits mostly inhibitors; 4.4% of 360,000 active; AID 504333, 2011; also: potency is read from the fitted curve at half-maximal effect; % is scaled to controls: 0 for no effect and ±100 for the full control effect; nearly all actives have a fitted effect of over 60% in size
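BAZ2B 50 nM plus b-H3(5-23)K14Ac 50 nM, PBS pH 7.4/0.01% Tween-20, 30 min RT; compound added (max 110 uM), 30 min RT; streptavidin donor/Ni-chelate acceptor beads 10 ug/mL final, 20 min dark; AlphaScreen read.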
JMJD2A Tudor = qHTS Assay for Inhibitors of JMJD2A-Tudor Domain | AlphaScreen JMJD2A-Tudor / H3K4me3 peptide binding | Potency, µM (series often up to 114 µM), inactives show at the top dose activity change, negative = inhibition, actives largely listed as inhibitors | 4.4% of 390,000 active | AID 504339, 2011; also: potency is read from the fitted curve at half-maximal effect; % is scaled to controls: 0 for no effect and ±100 for the full control effect; nearly all actives have a fitted effect of over 50% in size
Six1-Eya2 blk = qHTS Assay for Inhibitors of the Six1/Eya2 Interaction. Homeobox protein SIX1 (Homo sapiens) + Protein phosphatase EYA2 (Homo sapiens), …. AlphaScreen GST-Six1/His-Eya2 binding, biochemical; hits give low values. activity change, % (concentration not given with the values). 0.56% of 360,000 active. AID 651725, 2012; in the data active = activity change below about -65%; inconclusive = mostly about -30% to -63%; also: % is scaled to controls: 0 for no effect and ±100 for the full control effect
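GST-Six1 + His-Eya2 (5X stock: 250/500 nM); Tris pH 8.0, 300 mM NaCl, 0.05% BSA, 0.02% Tween 20; GSH donor/Ni acceptor beads; 1 h 37 °C dark; AlphaScreen readout.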
An asterisk follows results filed as active; u = inconclusive; x = not tested or not shown; [ ] = dose if it differs, or a comment. Hits are enriched below; roughly 10% of the tested compounds scored in any of these assays. Unless noted, calls follow the shape of the dose curve; as a rule, active = well fitted inhibition curve with a large enough effect; inconclusive = small, poorly fitted or top-dose-only effect; inactive = no such curve, though single readings can be large or run the other way.

SMILES | G9a inh | HP1b binding inh | CtBP-E1A inh | BAZ2B inh | JMJD2A Tudor | Six1-Eya2 blk
COc1ccc(NC(=O)CSc2nccn2-c2cccc(OC)c2)cc1 | u | -19% | -3 | u | u | -10
Cc1ccc(NC(=O)C2CCN(S(=O)(=O)c3ccccc3)CC2)cc1 | u | 14% | -13 | -16% | -2% | 8
CCOC(=O)CC(NC(=O)c1cc2cc(Br)cc(OC)c2oc1=O)c1ccc(OC)cc1 (configuration not stated) | 5%[59 µM] | 21% | x | -11% | -13% | x
COC(=O)c1ccccc1NC(=O)CCCOc1cc(=O)n(C)c2ccccc12 | x | x | 4 | x | x | -1
CCn1c(Cc2cccc3ccccc23)nnc1SCC(=O)Nc1nccs1 | 10µM* | 26% | -10 | 6% | 79µM* | -15
CCOc1ccc2nc(Cl)c(C3CC(c4ccco4)=NN3S(C)(=O)=O)cc2c1 (configuration not stated) | x | -22% | -6 | -5% | -25% | -3
O=c1c2ccccc2nc(-c2ccccc2)n1Cc1ccccc1 | -10%[59 µM] | 25% | -2 | -3% | 1% | 10
COc1ccc(CCC(=O)NCc2nc3cccnc3n2Cc2ccc(F)cc2)cc1 | 16%[59 µM] | 9%[57 µM] | x | 1% | -8% | x
Cc1ccc(NC(=S)NCc2ccc(F)cc2)c(C)c1 | 20% | 26% | -10 | -5% | -26% | -1
COc1ccc(S(=O)(=O)Nc2c(C(=O)O)[nH]c3ccccc23)cc1OC | 13µM* | -14% | 0 | u | u | -13
CCCc1cc(=O)oc2c(CNc3ccc(OCC)cc3)c(O)ccc12 | 40µM* | 5% | -3 | u | u | -5
CC(C)(C)c1ccc(CSc2nnc(-c3ccccn3)n2Cc2ccco2)cc1 | -5%[12.7 µM] | 21% | 4 | u | -23% | -22
Clc1ccccc1OCCN1CCCCC1 | u | u | 1 | -3% | 22µM* | 1
Cc1ccccc1NS(=O)(=O)c1ccc2[nH]c3c(c2c1)CCCCC3 | u | -33% | x | -29%[57.1 µM] | 45µM* | x
CCC/C=C1/CCCOC(C(=O)NCC2CC2)(C(F)(F)F)C1 (configuration not stated) | x | 39% | x | x | -8% | x
CC1=C(C(=O)Nc2ccccc2)C(c2ccncc2)C(C#N)=C(SCC(=O)NC(C)C)N1 (configuration not stated) | 11µM* | 33% | 9 | 6% | -7% | -1
O=c1[nH]c(SCc2n[nH]c(=S)n2-c2ccccc2)nc2sc3c(c12)CCC3 | 2µM* | -8% | u | -33% | 56µM* | -14
O=C(CCN1C(=O)S/C(=C/c2ccccc2)C1=O)Nc1ccc(O)c(C(=O)O)c1 | 4%[0.0925 µM] | 10% | -15 | -15% | -8% | -17
O=C1CNC(=O)/C1=C\N1CCN(C(c2ccccc2)c2ccccc2)CC1 | 45µM* | 78% | -1 | -31% | -18% | 0
COc1ccc(NC(=O)N2CCN(c3nc(-c4cccc(OC)c4)cs3)CC2)cc1 | 13µM* | -2% | -27 | u | -29% | -26
COc1ccc(/C=C/C(=O)c2ccc(O)cc2)cc1CN1CCOCC1 | 14%[59 µM] | 10% | -86* | -7% | -29%[57.1 µM] | u
Cc1ccn2c(C(=O)CSc3ccccc3)c(C)nc2c1 | -3% | 31% | -5 | -15% | -23% | -1
Cc1ccc(CCNC(=O)C2CCN(S(=O)(=O)N3CCOCC3)CC2)cc1 | 10% | u | x | -4% | 28µM* | 2
Cc1nc(N)sc1N=Nc1ccc(F)cc1 | 45µM* | u | u | -8% | u | u
CCOC(=O)C1=C(C)NC2=C(C(=O)CCC2)C1c1ccc(N(C)C)cc1 (configuration not stated) | u | -6% | -11 | -35% | -32% | -5
SMILES | G9a inh | HP1b binding inh | CtBP-E1A inh | BAZ2B inh | JMJD2A Tudor | Six1-Eya2 blk
Cc1ccc(C(=O)N/N=C/C=C/c2ccccc2)cc1 | 4% | 31% | 0 | -32% | 1% | -18
Nc1ccc2nc(SCc3cccc(F)c3)sc2c1 | 45µM* | -7% | 2 | x | -33% | -14
CCn1ccnc1CN(C)Cc1cn(-c2ccc(C)cc2)nc1-c1ccc(F)cc1 | -16%[0.501 µM] | u | x | 50µM* | u | -3
CN(C)c1ccc(CN(CC2CCCO2)C(=O)c2cc3ccccc3o2)cc1 (configuration not stated) | 6.3µM* | u | -14 | 10µM* | 45µM* | u
CCC(C(=O)N1CCN(c2ccccc2)CC1)n1nc(C)c2sc3ccccc3c2c1=O (configuration not stated) | -5%[59 µM] | 18% | x | 0% | -9% | x
COc1ccc(CN2CCCC(C(=O)N(C)Cc3ccccc3)C2)cc1OC (configuration not stated) | 10µM* | u | -7 | u | 0.89µM* | 10
Cc1oc2c(c1C(=O)O)C(=O)c1ccccc1C2=O | 10µM* | 47% | -1 | 0% | -7% | 1
COc1ccc(-n2c(C)cc(/C=N/Nc3nnc(C)n3N)c2C)cc1 | 11µM* | -34% | -13 | u | u | -4
Cc1cccc(Nc2ccc([N+](=O)[O-])cc2C(=O)O)c1 | 1.4µM* | 0% | -1 | 50µM* | u | -5
CCCOC(=S)N/C(=N\S(=O)(=O)c1ccccc1)c1ccccc1 | 10µM* | -26% | 2 | 7% | -18% | 2
O=C(CNC(=O)c1ccc(F)cc1)OCc1cc(=O)n2nc(C3CC3)sc2n1 | 1%[59 µM] | -5% | x | -3% | u | x
COc1ccc(OC)c(NS(=O)(=O)c2ccc3[nH]c4c(c3c2)CCCCC4)c1 | -36%[59 µM] | -21% | x | u | u | x
COc1cccc(-n2c(=O)c3ccccc3n3c(=S)[nH]nc23)c1 | 1.6µM* | -2% | -2 | -20% | 11µM* | 3
C#CCOCCOCCOCCNc1nc(N2CCN(C(=O)C([C@@H](C)CC)n3cc(C(N)Cc4ccc(O)cc4)nn3)CC2)nc(N2CCN(C(=O)[C@H](CCC(=O)O)n3cc(C(N)Cc4ccc(O)cc4)nn3)CC2)n1 (some centres not stated) | u | 31% | -11 | 56µM* | 50µM* | -6
OCCC1CN(CCCn2cccn2)CCN1C1CCCCC1 (configuration not stated) | x | 10% | 3 | -12% | -7% | 6
COc1ccccc1CCNC(=O)c1ccc2c(c1)c(C)c(C)n2Cc1ccc(Cl)cc1 | -23%[59 µM] | 26% | x | -20% | u | x
C/C(=N\NC(=S)NCC(C)(C)C)c1cc(F)cc(F)c1O | -1% | 9% | -22 | 7.1µM* | -25% | -25
CCCCOc1ccccc1C1NC(=O)NC(C)=C1C(=O)OCc1ccco1 (configuration not stated) | 22µM* | 15% | 4 | 6% | -23% | -4
